Assay outcomes as filed in PubChem.
Hits are enriched below; roughly 7.3% of the tested compounds scored in any of these assays.
FLuc modulator: counter-screen for miR-21 project: firefly luciferase inhibitors or activators; P08659; Potency, µM (top dose mostly 57.5 µM), inactives show at the top dose activity change, negative = inhibition, most hits filed as inhibitors; purified FLuc, Km substrates, luminescence inhibition; actives 6.9% (n = 360,000);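 further: plate controls were vehicle for no effect and reference inhibitor for full effect; nearly all actives have a fitted effect of over 55% in size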
Target sequence (P08659 whole entry, looked up): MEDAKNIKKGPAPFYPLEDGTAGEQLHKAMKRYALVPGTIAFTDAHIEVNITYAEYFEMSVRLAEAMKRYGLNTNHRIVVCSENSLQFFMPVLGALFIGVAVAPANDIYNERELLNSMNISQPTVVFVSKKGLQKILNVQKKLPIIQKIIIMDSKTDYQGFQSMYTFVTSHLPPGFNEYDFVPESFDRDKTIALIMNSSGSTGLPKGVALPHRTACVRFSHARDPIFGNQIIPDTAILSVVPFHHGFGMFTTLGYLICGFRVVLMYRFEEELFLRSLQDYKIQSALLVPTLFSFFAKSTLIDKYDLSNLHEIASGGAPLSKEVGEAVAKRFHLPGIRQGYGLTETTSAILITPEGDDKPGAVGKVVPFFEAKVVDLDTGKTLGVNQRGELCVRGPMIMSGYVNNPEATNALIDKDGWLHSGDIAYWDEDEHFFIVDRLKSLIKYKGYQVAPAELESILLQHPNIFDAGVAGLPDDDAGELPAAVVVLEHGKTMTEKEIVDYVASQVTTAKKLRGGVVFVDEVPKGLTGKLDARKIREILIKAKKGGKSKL
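Purified P. pyralis luciferase, 10 nM final, with Km-level 10 uM D-luciferin and 10 uM ATP in 50 mM Tris acetate pH 7.5, 10 mM Mg acetate, 0.01% Tween-20, 0.05% BSA; 6-point qHTS titration about 60 µM downward; luminescence read.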
SMN2 splice up: SMN2 splice variant enhancement; Potency, µM (top dose mostly 46.1 µM), for the others: at the highest dose activity change, positive = activation, actives largely listed as activators; actives 2.8% (n = 210,000); HEK293 SMN2-luciferase splicing reporter, luminescence, 30-36 h; AID 1458; further: % of control where 0% means no effect; nearly all actives have a fitted effect of over 55% in size
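HEK293 cells carry an SMN2 minigene-luciferase reporter in which exon 7 inclusion puts luciferase in frame. Cells were seeded at 2000 cells/well, attached for 10-12 hours, then exposed to compounds for 30-36 hours at 37C before ONE-Glo luminescence.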
p53 reactivator: re-activators of mutant p53; actives 0.063% (n = 320,000); H1299 p53-A138V BP100-luciferase reporter, luminescence, 24 h; Potency, µM (series often up to 92.2 µM), for the others: at the highest dose activity change, positive = activation, hits mostly activators; further: % of control where 0% means no effect; nearly all actives have a fitted effect of over 45% in size
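p53-null H1299 cells stably carrying temperature-sensitive p53-A138V and a BP100-luciferase reporter were pinned with compounds (4-point, 1:5 series) and held 24 hrs at 37 deg C. Luminescence was read 10 min after detection reagent.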
Rab9 prom act: activators of Rab9 promoter; AID 485297; Potency, µM (titrated, usually from 9.22 µM), for inactives: top-dose activation, negative = inhibition, hits mostly activators; actives 2.8% (n = 320,000); Huh7 Rab9 promoter-luciferase reporter, luminescence, 24 h; further: % of control where 0% means no effect; nearly all actives have a fitted effect of over 60% in size
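Promoter activation is measured as luciferase luminescence in Huh7 cells stably transfected with a Rab9 promoter–luciferase construct, following 24 h compound exposure at 37 °C and 10 min reagent incubation at ambient temperature.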
NPC1 prom act: activates the NPC1 promoter; actives 2.4% (n = 320,000); Huh7 NPC1 promoter luciferase reporter, 24 h; Potency, µM (series often up to 9.22 µM), for the others: top-dose activation, most hits filed as activators; AID 485313; further: % of control where 0% means no effect; nearly all actives have a fitted effect of over 60% in size
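Stably transfected Huh7 (NPC1 promoter→luciferase), 1500 cells/well in Opti-MEM + 10% FBS, 2 h settle, then compound 24 h at 37 °C. Luminescence after 10 min with Amplite reagent.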
ELG1 genotoxic: induces genotoxicity in HEK293T cells with luciferase-tagged ELG1 | HEK293T ELG1-luciferase reporter, luminescence, 16 h | Potency, µM (highest dose often 46 µM), inactives show at the top dose activity change, positive = activation, usual class: activators | actives 1.3% (n = 330,000); further: % of control where 0% means no effect; nearly all actives have a fitted effect of over 60% in size
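Screening used a luciferase reporter fused to human ELG1 in HEK293T cells. Luminescence was read on a CCD plate imager after 16 hr exposure and 30 min ONE-Glo incubation.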
* hit, by the source's call; ? = inconclusive; nt = no result shown; [ ] = another dose, or the depositor's remark. The call rests on the fitted dose curve; in most records, active means well fitted curve in the direction sought with a large enough effect; inconclusive means small, poorly fitted or top-dose-only effect, or another doubt; inactive means no such curve, though single readings can be large; an effect the other way counts as inactive or inconclusive. Potency means the concentration at half of the fitted maximal effect.

SMILES	FLuc modulator	SMN2 splice up	p53 reactivator	Rab9 prom act	NPC1 prom act	ELG1 genotoxic
O=C(CCN1C(=O)/C(=C/c2ccccc2)SC1=S)NCCCN1CCOCC1	5%	nt	?	-5%	-1%	-10%
Cc1ccc(-c2nnc(Oc3cccc(C)c3)c3ccccc23)cc1	?	3%	nt	26%	18%	10%
NC(=O)c1cc2ccc(O)cc2oc1=Nc1ccccc1	-12%	-7%	?	17%	?	-8%
Cc1ccsc1/C=C1/SC(=O)N(CC(=O)N2CCOCC2)C1=O	-4%	?	7%	19%	18%	2%
CCOc1ccc(NC(=O)CC2C(=O)N(c3ccc(F)cc3)C(=O)N2Cc2ccc(OC)c(OC)c2)cc1 (stereo not drawn)	6%	-3%	nt	nt	nt	nt
Cc1cccc(C(=O)O/N=C/c2ccc(Br)cc2)c1	3.4µM*	-23%	2%	-3%	-2%	?
CCOc1cccc2c1OC(c1cc(OC)c(OC)c(OC)c1)N1N=C(c3ccc(C)o3)CC21 (stereo not drawn)	3µM*	?	?	25%	21%	?
C=CCn1c(SCC(=O)Nc2ccc(OC)cc2)nnc1-c1cnccn1	-1%	nt	0%	-1%	0%	1%
O=C(CSc1nc2ccccc2c(=O)n1NC(=O)c1ccccc1)c1ccccc1	12µM*	?	?	3.5µM*	?	?
COc1ccc(OC)c(-c2csc(NC(=O)Cc3cc(OC)c(OC)c(OC)c3)n2)c1	4%	nt	3%	-3%	-8%	-21%
O=[N+]([O-])c1ccc2[nH]nc(-c3ccccc3)c2c1	-1%	-6%	-4%	1%	-2%	-2%
CC(=O)O[C@@H](C)C#C[Si](C)(C)c1ccccc1	nt	13%	nt	nt	nt	nt
CCCC(=O)C1=C(c2cccc(OC)c2)N(C(=O)CCC)n2c(C)nnc2S1	2%	nt	nt	nt	nt	nt
C/C=C\C=C\C(=O)N1CC2(CC(c3cccc(NC(=O)COc4ccc(Cl)cc4)c3)=NO2)C[C@H]1C(N)=O (stereo partly drawn)	9.5µM*	nt	-1%	-3%	-2%	-4%
CC(C)(C)c1ccc(NC(=O)Nc2ccc(F)cc2)cc1	2.4µM*	13µM*	10%	2.5µM*	1.8µM*	?
COc1ccc(C(=O)CSc2ncnc3nc[nH]c23)cc1	?	nt	5%	-6%	-2%	-6%
CCc1ccc(NC(=O)CN(c2ccc(Cl)cc2)S(=O)(=O)c2ccsc2C(=O)OC)cc1	3%	nt	nt	nt	nt	nt
CC1CCN(C(=O)c2cccc(NC(=O)c3nsc4ccccc34)c2)CC1	3.4µM*	nt	nt	nt	nt	nt
Cc1ccc(N(CC(=O)Nc2ccc(-c3nc4ccc(C)cc4s3)cc2)S(C)(=O)=O)cc1	7.6µM*	37%	?	?	?	?
N#Cc1ccc(OCC(=O)NC2=NCCS2)cc1	-17%	7%	7%	23%	18%	2%
O=C(Nc1cc(Cl)cc(Cl)c1)c1cc(S(=O)(=O)N2CCc3ccccc3C2)ccc1F	3%	nt	nt	nt	nt	nt
COc1cccc(OC)c1C(=O)Nc1ccccc1N1CCCCC1	6%	nt	nt	-4%	-5%	2%
COc1cc(/C=C/c2ccc3cccc(O)c3n2)cc(Br)c1OC	4.8µM*	nt	?	4µM*	2.8µM*	23µM*
Cc1cc(C)c2nc(N3CCC(C(=O)NCCCN4CCCC4=O)CC3)sc2c1	?	nt	-7%	-4%	-8%	0%
Cn1nnc2cc(C(=O)Nc3ccc4ccccc4c3)ccc21	1.9µM*	3.2µM*	6%	0.4µM*	0.89µM*	2.3µM*
SMILES	FLuc modulator	SMN2 splice up	p53 reactivator	Rab9 prom act	NPC1 prom act	ELG1 genotoxic
COc1cc(/C=N/NC(=O)CC2(C)OCCCO2)ccc1OCc1ccccc1	?	29%	17%	0%	-1%	4%
Cc1ccc2c(cnn2C(=O)CCC(=O)N2CCCCC2)c1	12µM*	nt	2%	1%	-1%	-14%
Cc1nc(NCc2cccnc2)c2c3c(sc2n1)CC(C)CC3 (stereo not drawn)	24µM*	-6%	2%	6%	11%	1%
O=C(Nc1ccc([N+](=O)[O-])cn1)c1ccc2c(c1)OCO2	-6%	?	6%	1.6µM*	?	14%
O=C(COc1ccccc1)N/N=C/c1ccc2c(c1)OCO2	?	3%	-1%	0%	4%	12%
COc1ccc(OCc2cc(C(=O)N3CCN(C4CCCC4)CC3)no2)c(Cl)c1	21µM*	nt	?	?	3.2µM*	?
O=c1cc(-c2ccccc2Cl)oc2ccc([N+](=O)[O-])c(O)c12	-10%	-27%	1%	-1%	0%	0%
Cc1cc(/C=C(\C#N)c2nc3ccccc3[nH]2)c(C)n1C	0.95µM*	11µM*	?	2.2µM*	3.5µM*	?
Cc1cccc(NC(=O)c2cc(S(=O)(=O)N3CCc4ccccc43)ccc2F)c1C	-5%	nt	nt	nt	nt	nt
O=C1c2ccccc2CN2C(=O)c3ccccc3CN12	-2%	nt	21%	11%	-5%	8%
CN(C)c1ncnc2c1ncn2C1OC(CO)C(O)C1O (stereo not drawn)	0%	5.6µM*	-1%	-3%	-11%	9%
CSc1cccc(NC(=O)C2CCN(S(=O)(=O)c3ccc4c(c3)CCCN4C(=O)C3CCC3)CC2)c1	-8%	nt	nt	nt	nt	nt
S=c1nc(C2COc3ccccc3O2)[nH][nH]1 (stereo not drawn)	-16%	0%	10%	-2%	0%	0%
CC(C)c1ccc2c(c1)C1(NN=C(c3ccccc3)S1)C(=O)N2 (stereo not drawn)	17µM*	-71%	?	-1%	-6%	19%
CCOc1ccc2nc(N(Cc3cccnc3)C(=O)c3ccco3)sc2c1	17µM*	nt	nt	nt	nt	nt
COc1ccc(/C=C/C(=O)CC(=O)/C=C/c2cccc(O)c2OC)cc1O	nt	21%	nt	nt	nt	nt
CCOC(=O)c1sc(=NC(=O)c2ccc(C)cc2)n(C)c1C	?	22µM*	27%	?	19%	?
CSc1ccc(/C=C/c2nc3ccccc3n2S(=O)(=O)c2ccc(F)c(C)c2)cc1	0.27µM*	nt	nt	nt	nt	nt
C=CCc1c(C)nc(-c2ccccc2)nc1N/N=C(\C)c1ccccc1	17µM*	-10%	16%	-1%	0%	0%
CC1(C)N([O-])c2cc([N+](=O)[O-])ccc2[N+]1=O	11µM*	nt	-12%	-24%	0%	-1%
CCOC(=O)Cc1c(C)nc2cc(-c3ccc(C(C)(C)C)cc3)[nH]n2c1=O	11µM*	-5%	28%	10%	1%	?
Cc1ccc2occ(CC(=O)Nc3c(C(=O)Nc4ccc(Cl)cc4)oc4ccccc34)c2c1	-16%	37%	nt	nt	nt	nt
COc1cccc(-n2nnc(-c3nc(-c4ccccc4F)no3)c2C)c1	2.4µM*	nt	nt	nt	nt	nt
COc1ccc2c(c1OC)C(=O)OC2	-3%	22%	0%	0%	-5%	18%
